In PubChem BioAssay (NCATS):
Inconclusive results are not listed. Active and inactive are the calls of the source. Calls come from the whole dose curve; as a rule, active = well fitted curve in the direction sought with a large enough effect; inconclusive = small, poorly fitted or top-dose-only effect, or another doubt; inactive = no such curve, though single readings can be large; an effect the other way counts as inactive or inconclusive.

How the values were obtained:
[1] = qHTS of pediatric cancer cell lines to identify multiple opportunities for drug repurposing: Primary screen for U-2 OS cells (AID 1347096); note: nearly all actives have a fitted effect of over 50% in size
In short: (§1)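 Viability after 48 h compound treatment at 37C, 500-1,000 cells/well, read as ATP luminescence with CellTiter-Glo. Primary screens used 11-point (MIPE, 0.78 nM-46 µM) or 8-point (NPC, 0.59 nM-46 µM) final concentrations; follow-up screens used 11-point dilutions.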

[2] = qHTS of pediatric cancer cell lines to identify multiple opportunities for drug repurposing: Primary screen for Saos-2 cells (AID 1347097); note: nearly all actives have a fitted effect of over 40% in size
In short: (§2)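 Cells seeded at 500-1,000 cells/well in growth media, rested 5 hours at 37 degrees C, 5% CO2, then dosed; MIPE compounds at 11-point (from 0.78 nM) and NPC at 8-point (from 0.59 nM) final concentrations. Viability by CellTiter-Glo luminescence after 48 hours.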

[3] = qHTS of pediatric cancer cell lines to identify multiple opportunities for drug repurposing: Primary screen for SK-N-SH cells (AID 1347098);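 note: DMSO served as neutral control and bortezomib at 2.3 µM as positive control; nearly all actives have a fitted effect of over 65% in size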
In short: (§3)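 Cells (500-1,000/well) rested 5 h, then received compounds for 48 h; metabolically active cells were measured by CellTiter-Glo luminescence. Final concentrations spanned up to 46 µM (MIPE, 11-point) or 0.59 nM-46 µM (NPC, 8-point) in primary screens, 11-point in follow-ups.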

[4] = qHTS of pediatric cancer cell lines to identify multiple opportunities for drug repurposing: Primary screen for LAN-5 cells (AID 1347100)
In short: as §1

[5] = qHTS of pediatric cancer cell lines to identify multiple opportunities for drug repurposing: Primary screen for BT-12 cells (AID 1347101); note: nearly all actives have a fitted effect of over 25% in size
In short: as §3

[6] = qHTS of pediatric cancer cell lines to identify multiple opportunities for drug repurposing: Primary screen for Rh18 cells (AID 1347102); note: nearly all actives have a fitted effect of over 65% in size
In short: as §1

[7] = qHTS of pediatric cancer cell lines to identify multiple opportunities for drug repurposing: Primary screen for OHS-50 cells (AID 1347103); note: nearly all actives have a fitted effect of over 40% in size
In short: as §3

[8] = qHTS of pediatric cancer cell lines to identify multiple opportunities for drug repurposing: Primary screen for RD cells (AID 1347104); note: nearly all actives have a fitted effect of over 55% in size
In short: as §2

[9] = qHTS of pediatric cancer cell lines to identify multiple opportunities for drug repurposing: Primary screen for MG 63 (6-TG R) cells (AID 1347105); note: nearly all actives have a fitted effect of over 50% in size
In short: as §2

[10] = qHTS of pediatric cancer cell lines to identify multiple opportunities for drug repurposing: Primary screen for NB1643 cells (AID 1347099); note: nearly all actives have a fitted effect of over 50% in size
In short: as §2

Measured: Potency

CN/C(=C\[N+](=O)[O-])NCCSCc1csc(CN(C)C)n1
inactive: [1] | [2] | [3] | [4] | [5] | [6] | [7] | [8] | [9]

CCN1CC(CCN2CCOCC2)C(c2ccccc2)(c2ccccc2)C1=O (stereo not drawn)
inactive: [1] | [2] | [3] | [10] | [4] | [5] | [6] | [7] | [8] | [9]

O=C(O)CCCCC1CCSS1 (stereo not drawn)
inactive: [1] | [2] | [3] | [10] | [4] | [5] | [6] | [7] | [8] | [9]

O=C(NCCCN1CCOCC1)c1ccc(Cl)cc1
inactive: [1] | [2] | [3] | [4] | [5] | [6] | [7] | [8] | [9]

COCC(=O)Nc1c(I)c(C(=O)NCC(O)CO)c(I)c(C(=O)N(C)CC(O)CO)c1I (stereo not drawn)
inactive: [1] | [2] | [3] | [10] | [4] | [5] | [6] | [7] | [8] | [9]

CC1CCN(CCCC(=O)c2ccc(F)cc2)CC1
inactive: [1] | [2] | [3] | [4] | [5] | [6] | [7] | [8] | [9]

CC(O)CCCCn1c(=O)c2c(ncn2C)n(C)c1=O (stereo not drawn)
inactive: [1] | [2] | [3] | [4] | [5] | [6] | [7] | [8] | [9]

Cc1ccsc1C(=CCCN1CCC[C@@H](C(=O)O)C1)c1sccc1C
inactive: [1] | [2] | [3] | [4] | [5] | [6] | [7] | [8] | [9]

COc1ccc(-c2cc(=O)c3c(O)cc(O[C@@H]4O[C@H](CO[C@@H]5O[C@@H](C)[C@H](O)[C@@H](O)[C@H]5O)[C@@H](O)[C@H](O)[C@H]4O)cc3o2)cc1O
inactive: [1] | [2] | [3] | [10] | [4] | [5] | [6] | [7] | [8] | [9]

O=C(Cn1ccnc1[N+](=O)[O-])NCCO
inactive: [1] | [2] | [3] | [4] | [5] | [6] | [7] | [8] | [9]

C[C@@H](N)C(=O)O
inactive: [1] | [2] | [3] | [4] | [5] | [6] | [7] | [8] | [9]

CCCCOC(=O)c1ccc(N)cc1
inactive: [1] | [2] | [3] | [10] | [4] | [5] | [6] | [9]

CC1(C)S[C@@H]2[C@H](N=CN3CCCCCC3)C(=O)N2[C@H]1C(=O)O
inactive: [1] | [2] | [3] | [4] | [5] | [6] | [7] | [8] | [9]

O=c1[nH]c(=O)c2ccccc2o1
inactive: [1] | [2] | [3] | [10] | [4] | [5] | [6] | [7] | [8] | [9]

CC(=O)N(CC(O)CO)c1c(I)c(C(=O)NCC(O)CO)c(I)c(C(=O)NCC(O)CO)c1I (stereo not drawn)
inactive: [1] | [2] | [3] | [10] | [4] | [5] | [6] | [7] | [8] | [9]

CCCCCCCCCCC(CO)CCCCCCCC (stereo not drawn)
inactive: [1] | [2] | [3] | [4] | [5] | [6] | [7] | [8] | [9]

CCCCCC(C)N (stereo not drawn)
inactive: [1] | [2] | [3] | [4] | [5] | [6] | [7] | [8] | [9]

CCCC(O)C(CC)CO (stereo not drawn)
inactive: [1] | [2] | [3] | [4] | [5] | [6] | [7] | [8] | [9]

CC(=O)OCC(=O)[C@@]1(O)CC[C@H]2[C@@H]3CCC4=CC(=O)C=C[C@]4(C)[C@@]3(F)[C@@H](O)C[C@@]21C
inactive: [1] | [2] | [3] | [4] | [5] | [6] | [7] | [8] | [9]

CC[C@]12CCCN3CCc4c(n(c5ccccc45)[C@@](O)(C(=O)OC)C1)[C@@H]32
inactive: [1] | [2] | [3] | [4] | [5] | [6] | [7] | [8] | [9]

Cc1ccc2c(c1)c1c3n2CCNC3CCC1 (stereo not drawn)
inactive: [1] | [2] | [3] | [10] | [4] | [5] | [6] | [8] | [9]

NC(=O)CC[C@@H](N)C(=O)O
inactive: [1] | [2] | [3] | [4] | [5] | [6] | [7] | [8] | [9]

O=C1c2ccccc2S(=O)(=O)N1CCCCN1CCN(c2ncccn2)CC1
inactive: [1] | [2] | [3] | [4] | [5] | [6] | [7] | [8] | [9]

CC[N+](C)(CC)CCOC(=O)C1c2ccccc2Oc2ccccc21
inactive: [1] | [2] | [3] | [4] | [5] | [6] | [7] | [8] | [9]

Cc1c(C)c2c(c(C)c1OC(=O)c1cccnc1)CC[C@@](C)(CCC[C@H](C)CCC[C@H](C)CCCC(C)C)O2
inactive: [1] | [2] | [3] | [4] | [5] | [6] | [7] | [8] | [9]

CCOC(=O)[C@H](CCc1ccccc1)N[C@@H](C)C(=O)N1CCC[C@H]1C(=O)O
inactive: [1] | [2] | [3] | [10] | [4] | [6] | [7] | [8] | [9]

O=C(O)Cn1c(C(=O)Nc2nc(-c3ccccc3Cl)cs2)cc2ccccc21
inactive: [1] | [2] | [3] | [4] | [5] | [6] | [7] | [8] | [9]

COc1ccc2cc(CCC(C)=O)ccc2c1
inactive: [1] | [2] | [3] | [10] | [4] | [5] | [6] | [8] | [9]

NCC1CCC(C(=O)Oc2ccc(CCC(=O)O)cc2)CC1 (stereo not drawn)
inactive: [1] | [2] | [3] | [10] | [4] | [5] | [6] | [7] | [8] | [9]

O=C(O)[C@@H]1[C@H]2C[C@H]3c4[nH]c5ccccc5c4CCN3C[C@@H]2CC[C@@H]1O
inactive: [1] | [2] | [3] | [10] | [5] | [6] | [7] | [8] | [9]

CCOC(=O)[C@H](CCc1ccccc1)N[C@@H](C)C(=O)N1Cc2cc(OC)c(OC)cc2C[C@H]1C(=O)O
inactive: [1] | [2] | [3] | [10] | [4] | [5] | [6] | [7] | [8] | [9]

O=C(/C=C/c1ccc(O)c(O)c1)O[C@@H]1C[C@@](OC(=O)/C=C/c2ccc(O)c(O)c2)(C(=O)O)C[C@@H](O)[C@@H]1O
inactive: [1] | [2] | [3] | [10] | [4] | [5] | [6] | [7] | [8] | [9]

CCCOC(=O)c1ccc(N)cc1
inactive: [1] | [2] | [3] | [4] | [5] | [6] | [7] | [8] | [9]

CCc1cccc(CC)c1NC(=O)CN(CC(=O)O)CC(=O)O
inactive: [1] | [2] | [3] | [4] | [5] | [6] | [7] | [8] | [9]

Cn1cc(C(=O)[C@@H]2CCc3nc[nH]c3C2)c2ccccc21
inactive: [1] | [2] | [10] | [4] | [5] | [6] | [8] | [9]

CC(C)c1cc2c(cc1S(=O)(=O)O)[C@@]1(C)CCC[C@@](C)(C(=O)O)[C@@H]1CC2
inactive: [1] | [2] | [10] | [4] | [5] | [6] | [7] | [8] | [9]

Cc1cccc(Nc2ccccc2C(=O)O)c1C
inactive: [1] | [3] | [10] | [4] | [5] | [6] | [7] | [8] | [9]

CC(=O)Nc1cccc(O)c1
inactive: [1] | [3] | [10] | [4] | [5] | [6] | [7] | [8] | [9]

CCc1nnc(NS(=O)(=O)c2ccc(N)cc2)s1
inactive: [1] | [2] | [3] | [4] | [5] | [6] | [7] | [8] | [9]

CN1C(C)(C)CCCC1(C)C
inactive: [1] | [2] | [10] | [4] | [5] | [6] | [7] | [8] | [9]

COc1cc(O)cc(O)c1
inactive: [1] | [2] | [10] | [4] | [5] | [6] | [7] | [8] | [9]

Cc1[nH]c(C)c(Cl)c(=O)c1Cl
inactive: [1] | [2] | [3] | [4] | [5] | [6] | [7] | [8] | [9]

O=C(O)Cc1cn(-c2ccccc2)nc1-c1ccc(Cl)cc1
inactive: [1] | [2] | [10] | [4] | [5] | [6] | [7] | [8] | [9]

O=C(CCBr)N1CCN(C(=O)CCBr)CC1
inactive: [1] | [2] | [10] | [4] | [5] | [6] | [7] | [8] | [9]

COc1ccc(C(=O)NCc2ccc(OCCN(C)C)cc2)cc1OC
inactive: [1] | [2] | [10] | [4] | [5] | [6] | [7] | [8] | [9]

CCC(C)(CN(C)C)OC(=O)c1ccccc1 (stereo not drawn)
inactive: [1] | [3] | [10] | [4] | [5] | [6] | [7] | [8] | [9]

O=C(OOC(=O)c1ccccc1)c1ccccc1
inactive: [1] | [2] | [3] | [4] | [5] | [6] | [7] | [8] | [9]

NS(=O)(=O)c1cc(-c2nn[nH]n2)c(NCc2cccs2)cc1Cl
inactive: [2] | [3] | [10] | [4] | [5] | [6] | [7] | [8] | [9]

Nc1c2c(nc3c1CCC3)CCCC2
inactive: [1] | [3] | [10] | [4] | [5] | [6] | [7] | [8] | [9]
